Laboratory results reported in PubChem BioAssay AID977628 (Broad Institute, 2014).
Fewer than 10 of roughly 1,900 compounds were called active. About 20% were inconclusive and are not listed. These entries were drawn from the full list. A number with no mark means an inactive call.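 The calls were made as follows: active = compound lowering the normal-ribosome reporter at least twice as much as the humanized-ribosome reporter, growth loss under a set limit; inconclusive = no clear call, values can overlap the other calls; inactive = the rest.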

Test: growth of wild-type and h24-humanized E. coli strains – h24 mutant RFP vs wild-type GFP, cherry-pick, dose response (AID 977628)
Conditions: E. coli WT GFP strain growth, fluorescence, 24 h; series mostly up to 50 µM; activity change, negative = inhibition: at the top concentration
With CCn1c(NC(=O)c2nn(C)cc2Br)nc2ccccc21 the “activity change, negative = inhibition” value was -2.68. For Cc1ccc(C(=O)NCC(=O)OCC(=O)Nc2cccc(S(=O)(=O)N3CCCC3)c2)cc1C, the “activity change, negative = inhibition” value was -14.5. In the case of O=C(NCCc1ccccc1)c1cccc(NC(=O)c2ccccc2)c1, the “activity change, negative = inhibition” value was -14. In the case of CNC(=O)c1ccsc1NC(=O)c1ccc(S(=O)(=O)N2CCc3ccccc32)cc1, the “activity change, negative = inhibition” value was -16.9. In the case of O=C(N[C@@H](Cc1ccccc1)C(=O)OCc1ccccc1)c1nc[nH]c1C(=O)NC1CCNCC1, the “activity change, negative = inhibition” value was -13.3. For COc1ccccc1N1CCN(Cc2ccc(OC)c3ccccc23)CC1, the “activity change, negative = inhibition” value was -11.9. For Cc1n[nH]c(C)c1S(=O)(=O)N1CCCC(C(=O)Nc2ccc(Br)cc2)C1 (stereo not drawn), the “activity change, negative = inhibition” value was -11.2. With COc1ccccc1CC(=O)NCCc1c[nH]c2ccccc12 the “activity change, negative = inhibition” value was -8.31. With CC(=O)Nc1ccc(CNc2nc(NCCN(C)C)nc3cc(-c4ccccc4)sc23)cc1 the “activity change, negative = inhibition” value was 3.84. With CC1CCCC(NC(=O)COC(=O)[C@@H]2CC(O)CN2S(=O)(=O)c2ccc3c(c2)OCCO3)C1C (stereo partly drawn) the “activity change, negative = inhibition” value was -10.7. With CCc1cc2cc(OC)ccc2nc1SCC(=O)Nc1cc(OC)c(OC)cc1C(=O)O the “activity change, negative = inhibition” value was -9.76. For Cc1ccc2c(N)c(C(=O)c3ccccc3)sc2n1, the “activity change, negative = inhibition” value was -5.41. With COc1ccc(C2=NN(C(=O)c3cccnc3)C(c3ccccc3)C2)cc1 (stereo not drawn) the “activity change, negative = inhibition” value was -5.27. For Cc1ccc(-c2c[n+](CC(=O)Nc3ccccc3)c3n2CCC3)cc1, the “activity change, negative = inhibition” value was -6.55. With Cc1ccc(OCCCC(=O)NC(C)c2ccccc2)c(C)c1 (stereo not drawn) the “activity change, negative = inhibition” value was -8.4. For O=C(NCc1ccc2c(c1)OCO2)c1sccc1Br, the “activity change, negative = inhibition” value was -4.39. For Cc1cccc(NC(=O)c2nc(S(=O)(=O)Cc3ccccc3)ncc2Cl)c1, the “activity change, negative = inhibition” value was 6.25. With Cn1cc(CCC(=O)NCc2ccc3c(c2)OCO3)c2ccccc21 the “activity change, negative = inhibition” value was -5.07. With Cc1ccc(S(=O)(=O)NC(C)C(=O)NCc2ccc(Cl)cc2)cc1 (stereo not drawn) the “activity change, negative = inhibition” value was -9.27. For CCc1c(N=O)c(-c2ccccc2)n(O)[n+]1[O-], the “activity change, negative = inhibition” value was -8.37. For COc1ccc2c(c1)c1ncn(Cc3ccccn3)c(=O)c1n2C, the “activity change, negative = inhibition” value was -10.3. In the case of O=C(c1cccc(F)c1)N1CCN(c2ccc([N+](=O)[O-])c3cccnc23)CC1, the “activity change, negative = inhibition” value was -8.81. In the case of C[C@@H]1CN([C@@H](C)CO)C(=O)c2cc(NS(=O)(=O)c3ccccc3)ccc2O[C@@H]1CN(C)Cc1ccc(C(=O)Nc2ccccc2N)cc1, the “activity change, negative = inhibition” value was 1.48.
